We go through one sequence from PMC7862700, “An all-to-all approach to the identification of sequence-specific readers for epigenetic DNA modifications on cytosine”.

What all share (test): DAPPL (digital affinity profiling via proximity ligation, sequencing); 10 mM Tris-HCl pH 7.5, 50 mM NaCl, 1 mM DTT, 4% glycerol, room temperature, 30 min; GST-TFs on glutathione beads, 16-mer random dsDNA library, 0.1% formaldehyde crosslink after washing; high values mean tight binding
Common to all, as to details: protein: recombinant; tags: N-terminal GST; dsDNA, one strand shown

One experiment concerns the target T1, FLI1 (Homo sapiens, UniProt Q01543 1-452).
T1 sequence: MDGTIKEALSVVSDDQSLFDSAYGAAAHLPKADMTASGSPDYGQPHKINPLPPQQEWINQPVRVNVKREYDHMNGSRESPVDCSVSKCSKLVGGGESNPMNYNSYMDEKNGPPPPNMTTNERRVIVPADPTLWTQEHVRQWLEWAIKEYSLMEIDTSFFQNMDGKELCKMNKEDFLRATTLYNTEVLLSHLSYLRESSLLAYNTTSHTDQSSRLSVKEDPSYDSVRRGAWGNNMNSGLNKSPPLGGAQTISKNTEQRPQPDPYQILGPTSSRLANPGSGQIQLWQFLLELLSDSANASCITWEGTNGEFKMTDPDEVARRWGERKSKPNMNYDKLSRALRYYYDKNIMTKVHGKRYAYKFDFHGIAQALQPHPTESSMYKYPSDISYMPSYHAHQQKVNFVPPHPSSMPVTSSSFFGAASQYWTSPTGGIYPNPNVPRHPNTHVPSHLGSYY
The essentials: (§1)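 GST fusions of human transcription factors were expressed in yeast and captured with glutathione beads. Once given DNA barcodes and pooled alongside a tag-only sample, they were incubated for 30 min at room temperature with 200 nmole of a random double-stranded 16-mer DNA library in Tris/NaCl/DTT/glycerol buffer, then washed, crosslinked (0.1% formaldehyde), proximity-ligated, PCR-amplified and sequenced on an Illumina NextSeq500. The binding signal of each hexamer is its read frequency for a factor divided by its frequency for the tag-only sample.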

The next experiment has as its target T2, ELK1 (Homo sapiens, UniProt P19419 1-428).
T2 sequence: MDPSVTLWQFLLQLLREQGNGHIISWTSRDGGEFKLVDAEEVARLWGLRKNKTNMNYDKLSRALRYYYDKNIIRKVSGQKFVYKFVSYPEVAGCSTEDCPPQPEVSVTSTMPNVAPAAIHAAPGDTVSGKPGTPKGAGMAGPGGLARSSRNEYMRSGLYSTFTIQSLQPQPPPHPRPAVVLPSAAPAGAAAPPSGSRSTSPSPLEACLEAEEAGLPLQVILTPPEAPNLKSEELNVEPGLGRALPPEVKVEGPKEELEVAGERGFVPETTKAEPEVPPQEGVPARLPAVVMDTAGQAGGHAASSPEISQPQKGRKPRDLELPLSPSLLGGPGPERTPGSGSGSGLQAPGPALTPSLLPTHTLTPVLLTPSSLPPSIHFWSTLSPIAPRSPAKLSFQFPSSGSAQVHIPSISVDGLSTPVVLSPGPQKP
The essentials: as §1

The target of another experiment is T3, GABPA (Homo sapiens, UniProt Q06546 1-454).
T3 sequence: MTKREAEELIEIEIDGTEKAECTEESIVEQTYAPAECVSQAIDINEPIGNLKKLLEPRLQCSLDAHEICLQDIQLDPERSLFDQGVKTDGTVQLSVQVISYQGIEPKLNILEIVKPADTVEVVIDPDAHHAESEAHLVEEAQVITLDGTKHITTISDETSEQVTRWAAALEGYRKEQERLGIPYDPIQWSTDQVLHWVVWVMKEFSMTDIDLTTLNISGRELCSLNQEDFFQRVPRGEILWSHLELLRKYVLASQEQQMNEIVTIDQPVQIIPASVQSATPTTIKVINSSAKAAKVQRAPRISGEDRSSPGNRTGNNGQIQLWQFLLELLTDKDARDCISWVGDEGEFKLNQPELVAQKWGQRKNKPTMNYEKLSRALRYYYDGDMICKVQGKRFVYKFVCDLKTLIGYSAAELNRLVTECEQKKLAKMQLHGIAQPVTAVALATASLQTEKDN
The essentials:
as §1

A further experiment deals with ELF1 (Homo sapiens, UniProt P32519 1-619). The essentials: as §1
The target of a further experiment is T4, EHF (Homo sapiens, UniProt Q9NZC4 1-300).
T4 sequence: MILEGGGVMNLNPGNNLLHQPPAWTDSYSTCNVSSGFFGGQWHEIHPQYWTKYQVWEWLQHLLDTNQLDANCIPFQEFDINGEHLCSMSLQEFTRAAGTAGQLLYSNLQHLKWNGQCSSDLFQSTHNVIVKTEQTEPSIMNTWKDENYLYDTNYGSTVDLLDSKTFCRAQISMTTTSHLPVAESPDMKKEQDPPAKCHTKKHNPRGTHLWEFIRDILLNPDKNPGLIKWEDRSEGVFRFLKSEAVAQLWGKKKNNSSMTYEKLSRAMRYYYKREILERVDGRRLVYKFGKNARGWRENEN
Summed up:
as §1

The target in the next experiment is SPI1 (Homo sapiens, UniProt P17947 1-270). Summed up: as §1
In another experiment the target is SPIB (Homo sapiens, UniProt Q01892 1-262). Summed up: as §1
The target of another experiment is T5, ELK3 (Homo sapiens, UniProt P41970 1-407).
T5 sequence: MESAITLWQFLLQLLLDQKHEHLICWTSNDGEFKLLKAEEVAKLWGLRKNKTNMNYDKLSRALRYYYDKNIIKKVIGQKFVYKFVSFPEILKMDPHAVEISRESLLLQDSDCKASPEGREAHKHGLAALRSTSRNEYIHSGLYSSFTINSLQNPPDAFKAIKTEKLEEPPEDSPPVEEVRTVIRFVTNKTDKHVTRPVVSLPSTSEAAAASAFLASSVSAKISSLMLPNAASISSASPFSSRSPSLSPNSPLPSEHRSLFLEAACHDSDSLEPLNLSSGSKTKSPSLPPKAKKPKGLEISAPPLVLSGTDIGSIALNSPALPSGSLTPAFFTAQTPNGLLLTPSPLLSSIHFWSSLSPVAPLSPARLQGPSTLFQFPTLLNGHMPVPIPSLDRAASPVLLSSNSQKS
The essentials:
as §1

The next experiment has as its target T6, FEV (Homo sapiens, UniProt Q99581 1-238).
T6 sequence: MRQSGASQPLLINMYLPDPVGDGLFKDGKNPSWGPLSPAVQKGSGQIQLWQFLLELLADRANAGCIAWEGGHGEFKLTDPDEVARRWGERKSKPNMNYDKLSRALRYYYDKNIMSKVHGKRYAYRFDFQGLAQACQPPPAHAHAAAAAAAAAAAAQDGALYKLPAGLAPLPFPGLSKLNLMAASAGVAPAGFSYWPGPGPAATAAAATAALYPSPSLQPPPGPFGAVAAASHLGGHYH
Summed up: as §1

Another experiment addresses ETV5 (Homo sapiens, UniProt P41161 1-510). Summed up:
as §1

A further experiment has as its target T7, SPIC (Homo sapiens, UniProt Q8N5J4 1-248).
T7 sequence: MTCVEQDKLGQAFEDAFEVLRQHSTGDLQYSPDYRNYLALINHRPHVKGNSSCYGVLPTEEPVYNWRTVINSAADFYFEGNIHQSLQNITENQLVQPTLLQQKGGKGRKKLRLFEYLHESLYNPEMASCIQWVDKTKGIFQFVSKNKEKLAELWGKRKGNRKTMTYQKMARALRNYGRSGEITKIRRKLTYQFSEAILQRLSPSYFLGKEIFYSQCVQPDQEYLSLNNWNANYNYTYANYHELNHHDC
Summed up: as §1

In another experiment the target is ELF4 (Homo sapiens, UniProt Q99607 1-663). Summed up: as §1
A further experiment has as its target T8, ELK4 (Homo sapiens, UniProt P28324-2 1-405).
T8 sequence: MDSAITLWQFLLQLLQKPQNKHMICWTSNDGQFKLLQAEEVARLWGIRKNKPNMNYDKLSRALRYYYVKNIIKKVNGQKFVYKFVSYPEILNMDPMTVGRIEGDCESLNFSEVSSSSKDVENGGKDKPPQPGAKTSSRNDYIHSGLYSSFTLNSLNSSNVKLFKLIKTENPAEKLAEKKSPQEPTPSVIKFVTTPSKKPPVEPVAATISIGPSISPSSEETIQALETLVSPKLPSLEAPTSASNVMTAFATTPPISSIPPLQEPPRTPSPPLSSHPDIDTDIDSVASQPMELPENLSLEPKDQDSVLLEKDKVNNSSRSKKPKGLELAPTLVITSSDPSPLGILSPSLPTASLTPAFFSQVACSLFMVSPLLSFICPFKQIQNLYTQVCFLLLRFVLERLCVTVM
Summed up:
as §1

Another experiment deals with T9, ETV2 (Homo sapiens, UniProt O00321 1-342).
T9 sequence: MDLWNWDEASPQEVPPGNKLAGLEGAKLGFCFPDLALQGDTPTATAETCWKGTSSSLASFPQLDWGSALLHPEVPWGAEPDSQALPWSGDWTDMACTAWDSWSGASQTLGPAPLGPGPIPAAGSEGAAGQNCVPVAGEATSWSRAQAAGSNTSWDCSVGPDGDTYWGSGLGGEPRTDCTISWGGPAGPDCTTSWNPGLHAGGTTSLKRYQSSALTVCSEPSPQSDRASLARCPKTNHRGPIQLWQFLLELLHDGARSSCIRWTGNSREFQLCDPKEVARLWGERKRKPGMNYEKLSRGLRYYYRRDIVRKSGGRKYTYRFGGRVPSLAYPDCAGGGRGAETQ
Summed up:
as §1

Another experiment addresses T10, ELF3 (Homo sapiens, UniProt P78545 1-371).
T10 sequence: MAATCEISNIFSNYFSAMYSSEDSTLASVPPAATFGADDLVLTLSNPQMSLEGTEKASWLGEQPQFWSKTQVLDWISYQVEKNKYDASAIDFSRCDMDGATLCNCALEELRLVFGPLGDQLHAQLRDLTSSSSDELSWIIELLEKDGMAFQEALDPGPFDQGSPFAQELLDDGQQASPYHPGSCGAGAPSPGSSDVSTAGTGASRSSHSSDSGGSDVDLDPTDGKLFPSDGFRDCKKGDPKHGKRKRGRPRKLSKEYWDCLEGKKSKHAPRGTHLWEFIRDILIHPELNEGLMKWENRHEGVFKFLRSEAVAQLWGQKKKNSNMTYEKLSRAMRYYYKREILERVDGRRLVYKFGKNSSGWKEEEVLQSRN
The essentials: as §1

Another experiment addresses ETV1 (Homo sapiens, UniProt P50549 1-477). Summed up:
as §1

ETV1, sequence (P50549 whole entry): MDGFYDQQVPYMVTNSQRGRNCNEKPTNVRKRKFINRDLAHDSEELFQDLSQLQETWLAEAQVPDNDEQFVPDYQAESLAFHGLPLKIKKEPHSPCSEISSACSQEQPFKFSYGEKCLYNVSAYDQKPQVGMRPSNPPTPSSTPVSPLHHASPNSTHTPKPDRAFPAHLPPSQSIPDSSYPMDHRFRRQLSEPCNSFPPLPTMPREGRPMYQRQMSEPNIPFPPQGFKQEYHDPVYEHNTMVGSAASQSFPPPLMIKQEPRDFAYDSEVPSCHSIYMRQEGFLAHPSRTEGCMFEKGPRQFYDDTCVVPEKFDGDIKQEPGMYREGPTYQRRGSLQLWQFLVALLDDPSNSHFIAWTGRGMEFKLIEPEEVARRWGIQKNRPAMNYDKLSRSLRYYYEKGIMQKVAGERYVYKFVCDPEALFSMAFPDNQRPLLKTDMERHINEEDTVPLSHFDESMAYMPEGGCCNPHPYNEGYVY
ETV5, sequence (P41161 whole entry): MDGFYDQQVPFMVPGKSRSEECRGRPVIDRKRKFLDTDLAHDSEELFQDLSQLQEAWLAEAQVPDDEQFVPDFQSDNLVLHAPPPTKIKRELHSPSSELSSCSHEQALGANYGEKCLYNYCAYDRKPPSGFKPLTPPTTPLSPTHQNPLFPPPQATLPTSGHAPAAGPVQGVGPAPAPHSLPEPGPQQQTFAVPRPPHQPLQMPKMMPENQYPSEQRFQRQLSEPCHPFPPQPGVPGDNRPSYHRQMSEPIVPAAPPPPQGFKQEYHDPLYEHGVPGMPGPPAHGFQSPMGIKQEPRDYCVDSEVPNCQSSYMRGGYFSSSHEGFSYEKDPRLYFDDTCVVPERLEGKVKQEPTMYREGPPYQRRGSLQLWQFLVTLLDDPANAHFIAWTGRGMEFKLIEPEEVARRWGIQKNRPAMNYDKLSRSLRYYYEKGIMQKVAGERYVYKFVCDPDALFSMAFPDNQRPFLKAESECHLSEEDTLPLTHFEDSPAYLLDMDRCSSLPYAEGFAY
SPIB, sequence (Q01892 whole entry): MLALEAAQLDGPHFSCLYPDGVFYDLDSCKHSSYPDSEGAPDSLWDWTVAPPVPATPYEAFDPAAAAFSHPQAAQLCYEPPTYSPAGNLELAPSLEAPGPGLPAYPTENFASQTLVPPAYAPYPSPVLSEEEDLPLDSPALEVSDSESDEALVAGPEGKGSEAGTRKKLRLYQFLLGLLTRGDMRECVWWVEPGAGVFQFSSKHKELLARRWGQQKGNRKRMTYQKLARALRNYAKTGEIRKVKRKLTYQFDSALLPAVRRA
ELF4, sequence (Q99607 whole entry): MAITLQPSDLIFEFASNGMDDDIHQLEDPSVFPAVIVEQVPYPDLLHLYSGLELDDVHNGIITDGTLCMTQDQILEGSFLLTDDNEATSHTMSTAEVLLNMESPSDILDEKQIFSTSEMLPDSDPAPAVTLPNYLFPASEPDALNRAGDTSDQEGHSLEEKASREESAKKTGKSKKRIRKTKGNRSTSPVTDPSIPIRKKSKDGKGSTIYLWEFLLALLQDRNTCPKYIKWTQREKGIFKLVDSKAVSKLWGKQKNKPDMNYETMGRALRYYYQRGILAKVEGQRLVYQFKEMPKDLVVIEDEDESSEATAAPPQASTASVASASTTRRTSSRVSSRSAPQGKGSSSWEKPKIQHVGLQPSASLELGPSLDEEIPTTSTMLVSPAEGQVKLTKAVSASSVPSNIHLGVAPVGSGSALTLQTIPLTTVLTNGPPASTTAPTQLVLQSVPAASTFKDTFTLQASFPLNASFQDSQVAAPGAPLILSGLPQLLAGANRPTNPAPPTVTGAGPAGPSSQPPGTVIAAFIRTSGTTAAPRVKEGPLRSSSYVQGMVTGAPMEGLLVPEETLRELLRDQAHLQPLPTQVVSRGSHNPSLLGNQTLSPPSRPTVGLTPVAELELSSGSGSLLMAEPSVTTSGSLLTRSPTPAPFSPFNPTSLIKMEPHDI
ELF1, sequence (P32519 whole entry): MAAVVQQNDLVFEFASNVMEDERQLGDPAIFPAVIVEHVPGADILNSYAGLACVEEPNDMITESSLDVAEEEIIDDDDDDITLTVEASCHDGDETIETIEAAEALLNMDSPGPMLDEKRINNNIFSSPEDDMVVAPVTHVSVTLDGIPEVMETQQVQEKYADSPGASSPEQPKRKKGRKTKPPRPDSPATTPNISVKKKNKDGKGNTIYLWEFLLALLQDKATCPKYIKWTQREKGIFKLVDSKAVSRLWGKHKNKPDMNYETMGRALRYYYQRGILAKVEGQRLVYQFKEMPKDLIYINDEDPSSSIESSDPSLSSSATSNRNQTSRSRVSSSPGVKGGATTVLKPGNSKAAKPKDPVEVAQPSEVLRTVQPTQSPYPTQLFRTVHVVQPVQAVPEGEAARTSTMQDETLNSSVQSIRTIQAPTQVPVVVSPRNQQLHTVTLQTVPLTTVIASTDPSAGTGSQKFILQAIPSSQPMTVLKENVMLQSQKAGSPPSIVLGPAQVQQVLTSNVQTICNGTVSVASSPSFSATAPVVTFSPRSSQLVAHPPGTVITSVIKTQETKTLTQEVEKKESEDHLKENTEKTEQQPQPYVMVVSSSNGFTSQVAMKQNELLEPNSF

GCTGAC: the binding signal in the experiment with FLI1 is 1.17 fold enrichment (6-mer frequency, TF over GST control); with ELK1, 1.1 fold enrichment (6-mer frequency, TF over GST control); with GABPA, 1.04 fold enrichment (6-mer frequency, TF over GST control); with ELF1 it was 1.16 fold enrichment (6-mer frequency, TF over GST control); in the experiment with EHF, 1.21 fold enrichment (6-mer frequency, TF over GST control); with SPI1, 1.04 fold enrichment (6-mer frequency, TF over GST control). Also, the binding signal was 1.12 fold enrichment (6-mer frequency, TF over GST control) in the experiment with SPIB; 1.13 fold enrichment (6-mer frequency, TF over GST control) with ELK3; 1.12 fold enrichment (6-mer frequency, TF over GST control) in the experiment with FEV; 1.03 fold enrichment (6-mer frequency, TF over GST control) in the experiment with ETV5; 1.1 fold enrichment (6-mer frequency, TF over GST control) with SPIC; 1.1 fold enrichment (6-mer frequency, TF over GST control) in the experiment with ELF4. The binding signal was 1.05 fold enrichment (6-mer frequency, TF over GST control) with ELK4; 1.38 fold enrichment (6-mer frequency, TF over GST control) with ETV2; 1.27 fold enrichment (6-mer frequency, TF over GST control) with ELF3; 1.03 fold enrichment (6-mer frequency, TF over GST control) in the experiment with ETV1.
